# From PubChem
# In the library only some 3.6% were active in any assay of this set; here they are far more common.
# BoNT-F LC inh – BoNT F light chain protease inhibition; Multiplex microsphere protease cleavage assay, flow cytometry; inhibition, % at 10 µM; 360,000 compounds, 0.22% hits; AID 588497; in the data active means inhibition above about 35%, passing the limit was not always enough; inconclusive means no clear call, values can overlap the other calls; further: plate controls were buffer without enzyme for full effect and enzyme alone for no effect
# Anthrax LF inh2 – inhibitors of Bacillus anthracis lethal factor protease; P15917; multiplex microsphere protease cleavage assay, LF; inhibition, % at 10 µM; 360,000 compounds, 0.12% hits; AID 588501; further: plate controls were buffer without enzyme for full effect and enzyme alone for no effect
# 3CLpro inhibitor – SARS-CoV 3CLpro protease inhibition | inhibition, % at 6 µM | recombinant SARS-CoV 3CLpro, quenched FRET peptide cleavage | 290,000 compounds, 0.14% hits | AID 1706 | P0C6X7; in the data active means inhibition above about 12%
# BoNT A protease – BoNT A light chain protease inhibition; multiplex microsphere protease substrate cleavage, flow cytometry; 360,000 compounds, 0.17% hits; inhibition, % at 10 µM; further: plate controls were buffer without enzyme for full effect and enzyme alone for no effect
# Bead autofluor – flagged as autofluorescent in microsphere protease counterscreen; compound autofluorescence counterscreen, microsphere flow cytometry; stronger effect = higher value; fluorescence intensity (test concentration not listed); 360,000 compounds, 3.1% hits; AID 624483; in the data active means fluorescence intensity above about 16000; inconclusive means no clear call, values can overlap the other calls
# BJeLR lethal – kills HRASV12-expressing BJeLR cells; 300,000 compounds, 0.17% hits; AID 1554; BJeLR (HRASV12) viability, CellTiter-Glo ATP luminescence, 48 h; inhibition, % (no concentration beside the values); in the data active means inhibition above about 50%; inconclusive means no clear call, values can overlap the other calls
# Active calls of the source: *; ? = inconclusive; . = no result given; + = active, no number; ! = not active in a repeat. Unless noted, no stated cut-off is given here; in the data, active means inhibition above about 30%; inconclusive means no clear call, values can overlap the other calls; inactive means below that.
SMILES,BoNT-F LC inh,Anthrax LF inh2,3CLpro inhibitor,BoNT A protease,Bead autofluor,BJeLR lethal
Cc1cc2oc(=O)cc(CN3CCN(C/C=C/c4ccccc4)CC3)c2cc1O,-9,-3,3,-4,23462*,9
CCc1cc(=O)[nH]c(SCc2ccc(C)cc2)n1,0,-1,-4,-2,2634,3
COC(=O)c1ccc(N=C(c2ccccc2)c2c(O)n(C)c(=O)n(C)c2=O)cc1,-10,-8,-3,0,6228,12
CCS(=O)c1ccccc1C(=O)OCC(=O)N1CCC(c2ccccc2)=N1 (stereo unspecified),-13,-2,.,-1,4119,.
CN(C)c1ncc(S(=O)(=O)c2ccccc2)c(-c2ccc(Cl)cc2Cl)n1,-2,1,3,?,22616*,1
CC[n+]1c(/C=C/C=C/c2ccc(N(C)C)cc2)sc2ccccc21,+,-22,-4,20,3041,13
CCOC(=O)Cc1nnc(NC(=O)C(CC)Sc2nc(C)cc(=O)[nH]2)s1 (stereo unspecified),-2,5,-1,0,5825,2
O=C(NCc1ccc2c(c1)OCO2)c1ccc2c(c1)C(=O)N(Cc1cccnc1)C2=O,5,-8,-5,0,5797,0
C=CCn1c(CNC(=O)c2ccco2)nnc1SCC(=O)Nc1cccc(Br)c1,-2,0,0,-2,24230*,-4
Cc1ccc2nc3c(c(C(=O)O)c2c1)CCC3,-4,-2,-5,-1,9591,1
CC(=O)NC1C(=O)N(CCN2CCOCC2)c2ccc(C)cc21 (stereo unspecified),-48,-10,54*,-8,3853,3
CCc1ccc(CNc2ccc3c(c2)ncn3CC)cc1,?,-2,0,1,3739,-2
Cc1cccc(Nc2nc(N)nc(CN3CCN(C)CC3)n2)c1,-4,-1,-4,-1,23797*,-1
OCC1OC(n2ccc3c2ncn2ncnc32)C(O)C1O (stereo unspecified),2,2,.,0,2861,.
CCCCOc1ncnc2c1[nH]c1ccc(OC)cc12,.,.,-5,.,.,13
COc1cc(F)ccc1S(=O)(=O)N1CCN(Cc2ccccc2)CC1,?,10,1,-5,3393,13
O=C(Nc1ccccc1F)NC1CCN(Cc2nnnn2Cc2ccc(F)cc2)CC1,-2,1,2,0,23538*,-5
Cc1cc(N2C(=O)CC(N3CCN(C(c4ccccc4)c4ccccc4)CC3)C2=O)no1 (stereo unspecified),-5,-1,6,0,2903,-4
Cc1ccc(C(=O)CN(C(=O)c2ccc(Cl)cc2)N2C(=O)CCC2=O)cc1,-4,-1,-2,0,3399,-6
CCN(CC)C(=O)c1ccc(NC(=O)c2cccc(F)c2)cc1,-3,-4,5,-1,20909*,-1
COc1ccc(CC(=O)N2CCN(C)CC2)cc1,-2,-2,-9,0,16186*,-5
C=CCOc1ccc(/C=C(\C#N)C(=O)Nc2ccccn2)cc1,6,-2,0,1,4323,-9
O=C1CCCc2c1nn(-c1ccccc1)[n+]2[O-],10,-16,-2,10,18962*,-1
Cc1ccc(CSc2ncnc3c2cnn3Cc2ccccc2)cc1,-12,-1,5,-1,11225,2
COc1cccc(OC)c1OCCCc1c(C)n[nH]c1C,-14,-2,-2,-1,10100,3
SMILES,BoNT-F LC inh,Anthrax LF inh2,3CLpro inhibitor,BoNT A protease,Bead autofluor,BJeLR lethal
Nc1nc(CN2CCN(c3ccccc3F)CC2)nc(Nc2ccccc2)n1,-6,-1,-2,-2,16781*,-3
CCN(CC)S(=O)(=O)c1ccc(S(=O)(=O)N(CC(=O)Nc2ccccc2)Cc2ccco2)cc1,3,0,1,4,22492*,-1
O=C(N/N=C/c1cccc([N+](=O)[O-])c1)c1ccccc1-n1cccc1,-8,-3,-2,0,5038,12
Cc1ccc(-c2ccc(SCC(=O)Nc3cc(C)on3)nn2)cc1,3,1,0,0,3236,8
COc1ccc(C2SCC(=O)Nc3c2c(C)nn3-c2ccccc2)cc1 (stereo unspecified),-10,1,-1,-1,5052,10
CCC(=O)Nc1c(C)c(CC)nc2ccccc12,-2,-8,-1,-3,16775*,-18
CN(c1ccccc1)S(=O)(=O)c1ccc(Cl)c(C(=O)NCc2ccccc2CN2CCCC2)c1,0,-1,.,-1,3550,.
Cc1ccc(C)c(NC(=O)C2CC(Cl)=CCC2C(=O)O)c1 (stereo unspecified),4,-3,-4,0,7777,-3
COc1ccc(Nc2ccc3c(c2)=NC2(CCCCC2)[N+]=3[O-])cc1,-12,-10,-1,0,7525,8
CCNC(=O)COC(=O)C1CCC(=O)N(c2ccc(OC)cc2)C1c1ccc(OC)cc1 (stereo unspecified),-2,-3,4,-1,21386*,6
O=S(=O)(/C(=C/c1ccc(C(F)(F)F)cc1)c1nc2ccccc2[nH]1)c1ccccc1,16,-1,-1,1,2584,68*
COC(=O)c1c(NC(=O)c2nn(C)cc2Cl)sc2c1CCCC2,5,-6,4,?,20893*,4
COc1cc(NC(=O)C2CC(c3ccc(Cl)cc3)=NO2)cc(OC)c1OC (stereo unspecified),?,-4,3,-4,4217,7
O=C(c1cnc2ccccn2c1=O)N1CCCc2ccccc21,10,-6,-6,9,17332*,-4
CC(NC(=O)c1ccc(NC(=O)CC2SC(N3CCCC3)=NC2=O)cc1)c1ccc(S(N)(=O)=O)cc1 (stereo unspecified),.,.,.,.,.,4
CCc1nc2ccc(C(=O)Nc3ccc(OC)c(OC)c3)cn2c1N(C)Cc1cccs1,4,0,.,0,3970,.
Cc1cc(O)c(NC(=O)c2ccc(Br)o2)cc1C,4,-4,-2,2,21608*,3
Cc1cnn(CCC(=O)NNC(=S)Nc2ccccc2)c1,-1,0,-5,-1,22734*,-11
COc1ccccc1N1CCN(c2cc(=O)n(-c3ccccc3Cl)c(=O)[nH]2)CC1,-7,-4,-2,-5,21673*,1
N#Cc1cnn(-c2ncnc3sc4c(c23)CCCC4)c1N,-17,0,0,-1,5002,0
CCCCNS(=O)(=O)c1ccc(NS(=O)(=O)c2c(C)cc(C)cc2C)cc1,-4,0,6,?,16873*,-3
